CHT allo act – CHT positive allosteric modulators, primary screen, cell-based, membrane potential dye, choline EC20 | High affinity choline transporter 1 (Homo sapiens), Q9GZV3 | 310,000 compounds, 0.49% hits | CHT-expressing cells; active compounds read high; LV-AA mutant CHT in HEK293 cells | B-score at 10 µM;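 active = initial fluorescence not abnormally high and integrated response B-score, plate-corrected, over 3 SD above library mean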
Target sequence (Q9GZV3 whole entry, looked up): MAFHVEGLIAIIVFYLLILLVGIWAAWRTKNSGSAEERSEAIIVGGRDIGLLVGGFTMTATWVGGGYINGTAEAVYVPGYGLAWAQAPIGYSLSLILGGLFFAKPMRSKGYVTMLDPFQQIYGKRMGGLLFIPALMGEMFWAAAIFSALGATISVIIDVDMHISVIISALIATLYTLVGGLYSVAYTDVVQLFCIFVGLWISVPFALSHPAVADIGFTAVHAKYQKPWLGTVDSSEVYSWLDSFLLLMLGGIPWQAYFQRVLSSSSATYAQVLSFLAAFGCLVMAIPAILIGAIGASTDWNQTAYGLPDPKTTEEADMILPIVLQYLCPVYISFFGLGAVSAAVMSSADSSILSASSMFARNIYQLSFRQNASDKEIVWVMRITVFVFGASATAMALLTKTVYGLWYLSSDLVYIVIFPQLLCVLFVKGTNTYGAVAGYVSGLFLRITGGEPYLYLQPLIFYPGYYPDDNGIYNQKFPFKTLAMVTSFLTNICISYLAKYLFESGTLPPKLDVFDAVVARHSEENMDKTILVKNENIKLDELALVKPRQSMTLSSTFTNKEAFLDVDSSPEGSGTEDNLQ
GPR7 antagonist – GPR7 receptor antagonists, primary screen, cell-based, fluorescence, single concentration. 290,000 compounds, 1.1% hits. Neuropeptides B/W receptor type 1 (Homo sapiens), P48145. inhibition, % at 4.4 µM. AID 1861, 2009. GPR7-expressing cells, fluorescence antagonist assay; in the data active = inhibition above about 16%, passing the limit was not always enough;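 note: cells stimulated with the agonist NPW; 0% = agonist with vehicle and 100% = vehicle without agonist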
ANO1 activ – TMEM16A chloride channel activators or potentiators, primary screen, cell-based, HTS | Anoctamin-1 (Mus musculus), Q8BHY3 | HEK293 TMEM16A/YFP-H148Q/I152L, iodide quench fluorescence; active compounds read low | B-score at 10 µM | 340,000 compounds, 0.3% hits | AID 623877, 2012;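 active = fluorescence-ratio B-score plate-corrected deviation score at least 3 library SD below zero, with starting fluorescence score within 5 deviations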;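 note: channel opened by trigger with iodide after compound preincubation; score built on the fluorescence ratio of max minus min over baseline; more negative score means more quench and so TMEM16A activation or potentiation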
CHT inh – inhibitors of human choline transporter CHT | High affinity choline transporter 1 (Homo sapiens), Q9GZV3 | CHT-expressing cells, membrane potential dye, choline response; active compounds read low | B-score at 10 µM | 310,000 compounds, 0.86% hits;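 active = B-score over 3 SD under the library average, and starting fluorescence ratio not unusually high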;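 note: choline stimulus applied at its EC90 after an EC20 pre-addition; B-score computed on integrated fluorescence ratio after choline addition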
Kir21 inh – inhibitors of mouse Kir2.1 inward-rectifier potassium channel; Inward rectifier potassium channel 2 (Mus musculus), P35561; HEK293-Kir2.1, FluxOR thallium flux fluorescence; active compounds read low; B-score at 10 µM; 310,000 compounds, 0.85% hits;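 active = fluorescence ratio B-score at or below minus 3 SD of library scores, with starting-brightness B-score within 2 SD, cut at about -4.2 in these data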;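 note: channel flux triggered by added potassium and thallium sulfate stimulus; B-score of peak minus minimum fluorescence over baseline after thallium stimulus; more negative B-score means stronger Kir2.1 block with less thallium influx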
TMEM16A inh – TMEM16A chloride channel inhibitors, primary screen, cell-based, HTS. normalized B-score (activity score, 25-100; higher = stronger inhibition) at 10 µM. AID 588511, 2011. 310,000 compounds, 1.2% hits. HEK293 TMEM16A/YFP iodide influx fluorescence, ionomycin. Anoctamin-1 (Mus musculus), Q8BHY3;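 active = ratio plate-corrected score three or more library SD toward inhibition, starting fluorescence score within five deviations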;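 note: score derived from kinetic fluorescence span divided by baseline fluorescence per well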
CHT inh conf – CHT inhibitors, confirmation, cell-based, membrane potential dye, duplicate; shares compounds with CHT inh; CHT-expressing cells, choline membrane potential dye; LV-to-AA substituted CHT, HEK293 cells; CHT activity remaining % of control (active compounds read low), % at 10 µM; 2,400 compounds, 70% hits; AID 493221, 2011;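 active = choline transporter activity left, mean of duplicates at 10 µM, below buffer-only control mean minus 3 SD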;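 note: depolarization triggered by choline at its EC90 following an EC20 pre-addition; 0% = hemicholinium-3 full block and 100% = buffer-only control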
HEK293 CHT ctr – membrane potential effects in parental HEK293, counter-screen for CHT inhibitor project, cell-based, membrane potential dye | shares compounds with CHT inh | choline response; active = decrease or increase beyond buffer ±3SD | membrane potential ratio readout (active if shifted either direction beyond buffer ±3SD; no single direction) at 10 µM | 2,400 compounds, 4% hits;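 note: parental cells lack the transporter so any hit is non-specific; ratio is peak minus trough fluorescence over baseline after EC90 choline challenge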
* = called active by the depositor; i = inactive; nt = no result shown. An excerpt weighted towards active compounds, which were near 3.7% of everything screened.

SMILES | CHT allo act | GPR7 antagonist | ANO1 activ | CHT inh | Kir21 inh | TMEM16A inh | CHT inh conf | HEK293 CHT ctr
CCOC(=O)C1CCN(Cc2c(O)c3ccccc3oc2=O)CC1 | i | -14 | i | -5.9* | -0.04 | i | 65%* | i
O=C(CCOc1ccccc1)Nc1ccnn1C1CCN(CCc2ccccc2)CC1 | i | 3 | i | i | -0.99 | i | nt | nt
C=CCN1C(c2cccc(C(F)(F)F)c2)=CS/C1=C(/C#N)c1nnc(N2CCOCC2)n1-c1ccccc1 | i | 5 | i | -6* | 2.4 | i | i | i
C[C@@H]1CN([C@@H](C)CO)C(=O)Cc2cc(NC(=O)C3CCCCC3)ccc2O[C@H]1CN(C)S(=O)(=O)c1ccccc1 | nt | nt | i | nt | nt | nt | nt | nt
Cc1ccc(C(=O)c2c3ccc(C(F)(F)F)cc3[n+]([O-])n2CCCN)cc1 | i | nt | i | -5.9* | 0.21 | i | 40%* | 2.6*
Cc1c(Cl)cccc1-n1cnc(=O)c2ccccc21 | i | nt | i | i | -0.22 | i | nt | nt
NC(=O)Cn1cnc2nc3n(c2c1=O)CCC3 | i | -8 | i | i | 0.11 | i | nt | nt
O=C(CSc1ccc(F)cc1)NCCc1ccc(Cl)cc1 | i | -4 | i | i | -0.77 | i | nt | nt
O=C(c1ccc(Cl)c(S(=O)(=O)N2CCCC2)c1)N1CCN(c2ccccc2)CC1 | i | 1 | i | -6* | 0.61 | i | 42%* | i
CC1=NN(c2ccccc2)C(=O)/C1=C/c1c(O)n(-c2ccc(F)cc2)[nH]c1=O | i | -8 | i | -5.9* | -0.13 | i | 54%* | i
COc1ccccc1/C=C1\SC(=O)N(CC(=O)NCCCn2ccnc2)C1=O | i | 4 | i | -7.1* | -2.2 | i | 69%* | i
COc1ccc(S(=O)(=O)N2CCCCCC2)cc1C(=O)OCc1c(C)noc1C | i | 11 | i | i | nt | i | nt | nt
CCCC(=O)Nc1ccc(Cl)c(NC(=O)c2ccc([N+](=O)[O-])cc2Cl)c1 | i | -1 | i | i | 3 | i | nt | nt
Cc1ccc(S(=O)(=O)c2ccc([N+](=O)[O-])cn2)cc1 | i | 25 | i | i | -2.8 | i | nt | nt
COC(=O)N/N=C/c1cc(C)n(-c2ccccc2)c1C | i | 2 | i | -8.3* | 0.09 | i | 23%* | i
CN1CCN(CC(=O)Nc2nc(-c3c[nH]c4ccccc34)cs2)CC1 | i | 7 | i | -5.4* | -2.4 | i | 64%* | i
COc1ccc(C(=O)C[n+]2cc(-c3ccc(OC)cc3)n3c2CCCC3)cc1 | i | -5 | i | i | -0.08 | i | nt | nt
COc1cc(CNCCc2ccccc2)cc(Br)c1OCC(=O)Nc1ccccc1C | i | 16 | i | -8.4* | -11* | i | 43%* | i
CC1CCCC2(C1)NC(=S)N(c1ccccc1)N2 (stereo not given) | i | 5 | i | i | -0.03 | i | nt | nt
Cc1ccsc1C(=O)OCC(=O)N1CC(C)CC(C)C1 (stereo not given) | nt | nt | i | nt | nt | nt | nt | nt
COc1ccc(CCNC(=O)C(C)c2ccc([N+](=O)[O-])cc2)cc1 (stereo not given) | i | 15 | i | -5.5* | -4.5* | i | i | i
CCCCNC(=O)c1cn(CC)c2ccc(S(=O)(=O)N3CCCCCC3)cc2c1=O | i | -6 | i | i | 0.74 | i | nt | nt
CCOCCCn1c(SCc2ccccc2)nnc1-c1ccncc1 | i | -4 | i | i | -1.5 | i | nt | nt
Cc1ccc(S(=O)(=O)Nc2cc(C(=O)NCCN(C)C)ccc2N2CCCCC2)cc1 | i | 0 | i | -15* | nt | i | 19%* | 3.2*
O=C(NC1CCCCC1)C(c1ccccc1)N(Cc1ccco1)C(=O)c1csnn1 (stereo not given) | i | 13 | i | i | -0.03 | i | nt | nt
SMILES | CHT allo act | GPR7 antagonist | ANO1 activ | CHT inh | Kir21 inh | TMEM16A inh | CHT inh conf | HEK293 CHT ctr
COc1ccccc1/C=C/C(=O)OCC(=O)N1CCc2ccccc21 | nt | nt | i | nt | nt | nt | nt | nt
O=C(COc1ccc(Br)cc1F)NC1CC1 | nt | nt | i | nt | nt | nt | nt | nt
COc1ccc(C(=O)c2c(C)oc3ccc(O)c(CN4CCOCC4)c23)cc1 | i | -1 | i | i | 0 | i | nt | nt
O=C(N/N=C/c1ccsc1)c1c[nH]c2ccccc12 | i | -16 | i | -7* | 1.9 | i | 69%* | i
COC(=O)C(CC(=O)c1ccccc1)CC(=O)c1ccccc1 | i | 12 | i | -5* | -0.12 | i | i | i
Cc1ccc(S(=O)(=O)Oc2cccc(/C=N/n3cnnc3)c2)cc1 | i | 5 | i | -10* | -0.28 | i | 56%* | i
CN1CCN(CCOCCOc2ccc(Br)cc2Cl)CC1 | i | 11 | i | -6.7* | 0.74 | i | 56%* | i
Oc1c(Br)cc(Br)cc1C=NCc1ccccc1 | i | 0 | i | -9.8* | -1.2 | i | 42%* | i
O=C(N/N=C/c1cn[nH]c1-c1ccc(Cl)cc1)c1ccc([N+](=O)[O-])cc1 | i | -7 | i | -5.1* | -0.06 | i | 60%* | i
Cc1cccc(C(=O)N[C@H](C(=O)Nc2ncc(C)s2)C(C)C)c1 | i | 1 | i | -11* | 2.5 | i | i | i
CN1C(=O)C(CC(=O)NCCc2ccccc2)N(NC(=O)c2cccc(F)c2)C1=S (stereo not given) | i | -11 | i | i | 0 | i | nt | nt
CCN(CC)c1ccc(NC(=O)CNCc2ccccc2Cl)c(C)c1 | i | -3 | i | -5.2* | -0.24 | i | 57%* | i

High-throughput results from PubChem BioAssay.
